# PubChem BioAssay (NCI)
# This is part of a sample that, as a whole, favours compounds with a hit. Of some 79,000 tested, about 15% had one in any assay. Values without a mark were called inactive. Activity calls are given as the source filed them. Rule as the data show it: active = growth inhibition above about 70%; inactive = the rest.
# Tests used:
# [1] = NCI Yeast Anticancer Drug Screen. Data for the rad50 strain (AID 155);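 also: 0% = growth of vehicle-only cultures of the same strain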; settings: S. cerevisiae rad50 strain growth inhibition; at 50.0 µM; stronger effect = higher value
# Method in brief: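 Inhibition values express reduced yeast growth in compound-treated cultures relative to vehicle-treated controls.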
# [2] = NCI Yeast Anticancer Drug Screen. Data for the mec2-1 strain (AID 157); settings: S. cerevisiae mec2-1 strain, at 50.0 µM, stronger effect = higher value
# Method in brief: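 Strain: mec2-1 (DNA repair/cell cycle alteration). Compound exposure, then growth measured; inhibition expressed relative to vehicle.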
# [3] = NCI Yeast Anticancer Drug Screen. Data for the sgs1 mgt1 strain (AID 161);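 also: 0% = growth of cultures given vehicle only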; settings: S. cerevisiae sgs1 mgt1 strain, at 50.0 µM, stronger effect = higher value
# Method in brief: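 Read-out: growth inhibition vs vehicle controls. Cells: mutant yeast strain deficient in DNA damage repair.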
# [4] = NCI Yeast Anticancer Drug Screen. Data for the cln2 rad14 strain (AID 165);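 also: 0% = growth equal to vehicle treated cultures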; settings: S. cerevisiae cln2 rad14 strain, at 50.0 µM, stronger effect = higher value
# Method in brief: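 Compounds are applied to the cln2 rad14 yeast strain, and growth is then compared with that of vehicle-treated cultures to give inhibition.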
# [5] = NCI Yeast Anticancer Drug Screen. Data for the bub3 strain (AID 167); settings: S. cerevisiae bub3 mutant strain, at 50.0 µM, stronger effect = higher value
# Method in brief: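 Steps: expose the mutant yeast strain to compound; grow alongside vehicle-treated cultures; measure growth; express inhibition against the vehicle cultures.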
# [6] = NCI Yeast Anticancer Drug Screen. Data for the mlh1 rad18 strain (AID 175); settings: S. cerevisiae mlh1 rad18 strain growth inhibition; at 50.0 µM; stronger effect = higher value
# Method in brief: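 Read-out is yeast growth inhibition, calculated against vehicle-only controls. The compound was applied to a strain engineered with DNA damage repair alterations.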
SMILES,growth inhibition [1] [%],growth inhibition [2] [%],growth inhibition [3],growth inhibition [4] [%],growth inhibition [5] [%],growth inhibition [6] [%]
CC1(C)C(C(=O)/C=C2\Nc3ccccc3C2(C)C)=Nc2ccccc21,-19.5,-5.65,-2.05%,-26.7,-29.4,-7.85
Cc1nc2ccccc2nc1C,-15.2,-1.8,-8.85%,1.2,-2.35,4.85
C/C=C/CS(=O)(=O)Cc1ccccc1,1.85,-11.8,-5.95%,-3.95,-4.3,-14.9
Cc1cccc2c1Oc1ccccc1C2NC(=O)c1ccc([N+](=O)[O-])cc1 (configuration not stated),-19.4,-15.4,-34.5%,-0.9,-23.4,-18
NC(=S)NNC(=O)C(Cc1ccccc1)NC(=O)OCc1ccccc1 (configuration not stated),1.75,17.7,22.9%,-7.6,15.7,11.4
COc1ccc(Cl)cc1NC(=O)c1cccc([N+](=O)[O-])c1O,-14.9,8.95,1.75%,-8.55,8.65,-78.4
Cc1ccc(S(=O)(=O)N2CC(O)C=Cc3ccccc32)cc1 (configuration not stated),5.4,-3.1,-4.45%,17.5,5.15,9.85
CCOC(=O)NC(CI)(c1ccccc1)c1ccccc1,20.9,10.2,3.55%,7.2,-0.25,14.6
O=C1c2cc3c(cc2C(=O)c2[nH]c(=O)ccc21)CCCC3,11.5,25.9,16%,0.85,33.4,35.6
C=CC1ON(C)CCc2cc(OC)c(OC)cc21 (configuration not stated),-4.9,-1,-53.5%,15.1,-1.8,-9.9
O=c1c2cc([N+](=O)[O-])ccc2n2n1Cc1ccccc1CC2,-12.8,-0.9,-6.5%,21.5,18.5,-16.4
CSc1nc(NC2OC(CO)C(O)C(O)C2O)c(Br)c(=O)n1C (configuration not stated),0.4,-1.7,-6.3%,-8.75,-2.75,20.1
O=C(O)c1c(Br)c(Br)c(Br)c(Br)c1C(=O)Nc1ccccc1C(F)(F)F,-8.55,-11.4,-2.65%,-2.75,8.05,-12.2
CC(=O)Oc1ccc2c(c1)CC[C@@H]1C2[C@@H](O[N+](=O)[O-])C[C@@]2(C)C1CC[C@@H]2O (some centres not stated),25.5,43.3,77.2% (active),62,31.9,57.8
CCOC(=O)Nc1nc2cc(C(=O)OC)n(C)c2s1,19.4,23.6,25.7%,11.1,7.4,18.9
CCCCCCCCCCCCCCCCc1c(C(=O)OC)[nH]c(=S)[nH]c1=O,-49,-18.2,-21.9%,-2.8,-29.1,-11.3
CCCCCc1cc(C(=O)NN)c2ccccc2n1,-29.7,-25,-12.6%,-15.8,33.1,-12.8
CCOC(=O)c1cccc(NC(=O)CCl)c1,43.2,30.1,37.6%,26,39.9,49.5
COC(=O)C1(C)CCCC2(C)C3CCC(C(C)C)CC3CCC12 (configuration not stated),24.9,-12.8,20.1%,-12.6,-5.9,8.65

SMILES,growth inhibition [1] [%],growth inhibition [2] [%],growth inhibition [3],growth inhibition [4] [%],growth inhibition [5] [%],growth inhibition [6] [%]
CCCCNC(=O)c1ccc([N+](=O)[O-])cc1,29.3,12,13.4%,17.6,-16.8,-9.05
O=c1ccccc2cccc(O)c12,8.25,0.2,-1.35%,-17.4,8.15,10.3
NC(=O)C1C2CC3C(C2O)C31C(N)=O (configuration not stated),-13.1,-4,-14%,-30.1,-12.9,-28.7
CCC1=CCN(c2cc(C)ccn2)OC1c1ccc(OC)cc1 (configuration not stated),47.9,6.15,48.4%,14.3,61,6.35
O=C(/C=C/c1ccccc1)NCCC1(O)C(=O)Nc2ccccc21 (configuration not stated),-8,-17.2,3.05%,8.35,-10.5,-15.5
CN(C)c1ccc(C2c3c(oc4ccccc4c3=O)Oc3oc4ccccc4c(=O)c32)cc1,3.8,-0.15,-9.85%,5.4,0.35,-17.5
C(=C\c1nc2ncccn2n1)/c1ccccc1,16.4,-2.75,6.55%,-20.9,4.6,-14.3
O=C(CCCCCC(=O)N1CC(CCl)c2ccc([N+](=O)[O-])cc21)N1CC(CCl)c2ccc([N+](=O)[O-])cc21 (configuration not stated),-28.8,-39.8,-15.6%,-4.5,-2.9,-55.4
COc1ccccc1C(OC)c1ccccc1C(=O)O (configuration not stated),-10.9,-17.1,-1.4%,-12.5,-4.7,-16.1
O=c1[nH]c2ccccc2nc1/C=C/NC(=S)Nc1ccccc1,-11.4,-18.1,-20%,6,-0.95,-2.2
CC(=O)CC(=O)CCC(=O)O,30.9,-20.2,-0.25%,7.1,13.9,32.8
CCCc1[nH]n(-c2ccccc2)c(=O)c1N=Nc1ccc(Cl)cc1,-4.25,-6.65,-9.95%,-5.1,-7.6,-0.8
CC(=O)NC(c1ccc(F)cc1)(c1ccc(F)cc1)C(F)(F)F,40.4,11.1,42.2%,35.6,43,40.9
CSCc1cc(C)ccc1NC(C)=O,0.5,-7.85,-0.75%,-16.5,-13.2,10.8
Cl[Si]1(Cl)Oc2ccccc2O[Si](Cl)(Cl)Oc2ccccc2O1,16.2,10.6,8.35%,28.6,3.7,10.2
CC(C)(C#N)OC(=O)c1cccc(C(=O)OC(C)(C)C#N)c1Sc1ccccc1,41.8,-2.6,-7.25%,7.55,-2,-1.55
CC(=O)n1oc2c(Br)cc(Br)cc2c1=O,-0.75,2.85,3.7%,-2.55,-1.05,15.1
CC(C)(C)[Si](C)(C)OCC1CCC(n2cnc3c(=O)[nH]cnc32)O1 (configuration not stated),14.7,-6.75,7.6%,-4.1,12.8,-7.25
